In test [1] the test system is DLD1. Kind of test: cell viability (CellTiter-Glo) relative to plate median (fraction of plate median); higher = more viable cells. The following applies: 5 µM; treatment time 24 h; reporter: 7TFP. The method in brief: (§1)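 On parallel plates, a Tecan F500 reader recorded either firefly luciferase or CellTiterGlo luminescence. The plates held colorectal cancer cells stably transduced with lentiviral TCF/Wnt firefly luciferase reporters (7TFP or TCF4/Wnt), seeded in 384-well format and treated 24 h later with library compounds at a final 5 µM for 24 h. Per-well signals were normalised to the plate median (webcellHTS2, additive, no log transformation), and two independent replicates were averaged.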
(ATP-based viability assays read luminescence as a measure of living cells.)

A further test concerns HCT116. The test is described as above. The conditions noted are these: 5 µM; treatment time 24 h; reporter: TCF4/Wnt. The method in brief:
as §1

Test [2] deals with SW480. The test is described as above. The conditions noted are these: 5 µM; treatment time 24 h; reporter: 7TFP. In short, it runs like this:
as §1

The subject of test [3] is DLD1. Description: TCF/Wnt firefly luciferase reporter signal relative to plate median (fraction of plate median); higher = higher Wnt reporter signal. The conditions noted are these: 5 µM; treatment time 24 h; reporter: 7TFP. The method in brief:
as §1
In general terms: Reporter assays use an easily measured gene product as a stand-in for the process of interest.

Test [4] concerns SW480. The description is as above. The conditions noted are these: 5 µM; treatment time 24 h; reporter: 7TFP. The method in brief: as §1

± gives the standard deviation of the averaged measurements.

For the compound `COc1ccc2cc1Oc1ccc(cc1)C[C@H]1c3c(cc4c(c3Oc3cc5c(cc3OC)CCN(C)[C@@H]5C2)OCO4)CCN1C`, the cell viability was found to be 1.02 ± 0.052 in the test on DLD1 [1], 0.934 ± 0.052 with HCT116 and 1.14 ± 0.035 with SW480 [2]. The “TCF/Wnt firefly luciferase reporter signal” value came to 1 ± 0.054 with DLD1 [3] and 1.05 ± 0.028 in the test with SW480 [4].

Consider `O=c1c(-c2ccc(O)cc2)coc2cc(O)ccc12`, for which the results for the cell viability in the test on DLD1 [1], in the test with HCT116 and in the test with SW480 [2] were 1.01, 0.9665 ± 0.0021 and 0.902 ± 0.0042, respectively. The “TCF/Wnt firefly luciferase reporter signal” value with DLD1 [3] is 0.978 ± 0.059; with SW480 [4], 0.971 ± 0.025.

In the case of `CC(C)(O)CC[C@@H](O)[C@](C)(O)[C@H]1CC[C@@]2(O)C3=CC(=O)[C@@H]4C[C@@H](O)[C@@H](O)C[C@]4(C)[C@H]3CC[C@]12C`, the cell viability in the test with DLD1 [1] was 0.977 ± 0.021; in the test with HCT116, 1.08 ± 0.042; with SW480 [2] it was 1.01. The “TCF/Wnt firefly luciferase reporter signal” value in the test on DLD1 [3] was determined as 1.1 ± 0.21; with SW480 [4] it was 1.14 ± 0.064.

As for `COC(=O)c1c(OC)cc2c(c1C)Oc1c(Cl)c(O)c(Cl)c(C)c1C(=O)O2`, the cell viability worked out at 1.02 ± 0.036 with DLD1 [1], 1.04 ± 0.014 in the test with HCT116 and 0.99 ± 0.0042 in the test with SW480 [2]. For the same compound, the figures for the “TCF/Wnt firefly luciferase reporter signal” value in the test on DLD1 [3] and in the test on SW480 [4] were 1.05 ± 0.085 and 0.954 ± 0.028, respectively.

Consider `CC(=O)O[C@@H]1C[C@H]2C(C)(C)C(=O)C=C[C@]2(C)[C@H]2CC[C@@]3(C)[C@H](c4ccoc4)OC(=O)[C@H]4O[C@]43[C@@]21C`, for which the cell viability stood at 1.01 ± 0.025 in the test with DLD1 [1], 1.07 ± 0.042 in the test with HCT116 and 0.97 ± 0.018 in the test with SW480 [2]. Besides, the “TCF/Wnt firefly luciferase reporter signal” value came to 1.19 ± 0.05 with DLD1 [3] and 1.11 ± 0.028 in the test with SW480 [4].

Take `CC(=O)O[C@]1(C(C)=O)CC[C@H]2[C@@H]3C[C@H](C)C4=CC(=O)CC[C@]4(C)[C@H]3CC[C@@]21C`: the cell viability was found to be 1.03 ± 0.014 with DLD1 [1], 0.989 ± 0.0099 in the test on HCT116 and 0.96 ± 0.018 in the test on SW480 [2]. Further, the “TCF/Wnt firefly luciferase reporter signal” value in the test with DLD1 [3] was determined as 0.971 ± 0.18; in the test with SW480 [4], 1 ± 0.035.

With `CN(CCOc1ccc(CC2SC(=O)NC2=O)cc1)c1ccccn1` (stereo not given), the cell viability amounted to 0.935 ± 0.03 in the test with DLD1 [1], 0.894 ± 0.044 in the test with HCT116 and 0.949 ± 0.04 in the test with SW480 [2]. Further, the “TCF/Wnt firefly luciferase reporter signal” value came to 0.899 ± 0.09 in the test with DLD1 [3] and 0.906 ± 0.15 with SW480 [4].

As to `N=C(N)NS(=O)(=O)c1ccc(N)cc1`, the cell viability with DLD1 [1] amounted to 0.943 ± 0.044; in the test with HCT116, 0.892 ± 0.057; in the test with SW480 [2] it was 0.981 ± 0.027. In addition, the “TCF/Wnt firefly luciferase reporter signal” value with DLD1 [3] amounted to 0.962 ± 0.033; in the test on SW480 [4], 0.986 ± 0.048.

For `NCCCCC(=O)O`, the values for the cell viability with DLD1 [1], in the test with HCT116 and with SW480 [2] were 0.9365 ± 0.0021, 0.981 ± 0.098 and 1.03 ± 0.021, respectively. Further, the “TCF/Wnt firefly luciferase reporter signal” value in the test on DLD1 [3] is 1.06 ± 0.19; with SW480 [4], 0.9645 ± 0.00071.

As for `C[C@H](CCC(=O)O)[C@H]1CC[C@H]2[C@@H]3[C@@H](O)C[C@@H]4C[C@H](O)CC[C@]4(C)[C@H]3CC[C@]12C`, the cell viability in the test on DLD1 [1] turned out to be 0.966 ± 0.029; in the test with HCT116, 1.01 ± 0.025; in the test with SW480 [2], 0.958 ± 0.028. For the same compound, the “TCF/Wnt firefly luciferase reporter signal” value stood at 0.89 ± 0.061 with DLD1 [3] and 1.02 ± 0.09 in the test with SW480 [4].

Consider `CC(=O)OCC(=O)[C@@]1(O)CC[C@H]2[C@@H]3CCC4=CC(=O)CC[C@]4(C)[C@@]3(F)[C@@H](O)C[C@@]21C`, for which the cell viability in the test on DLD1 [1] stood at 0.975 ± 0.027; with HCT116, 1.07 ± 0.085; in the test with SW480 [2], 0.995 ± 0.022. Moreover, the “TCF/Wnt firefly luciferase reporter signal” value in the test on DLD1 [3] came to 1.06; in the test with SW480 [4] it was 1.07 ± 0.11.

Turning to `COc1cccc(O)c1O`, the figures for the cell viability in the test with DLD1 [1], with HCT116 and in the test on SW480 [2] were 0.938 ± 0.059, 0.905 ± 0.11 and 0.942 ± 0.0028, respectively. In addition, the “TCF/Wnt firefly luciferase reporter signal” value in the test on DLD1 [3] amounted to 0.96 ± 0.099; in the test with SW480 [4], 0.978 ± 0.088.

As to `CC(=O)O[C@H]1CC[C@@]2(C)[C@@H](CC[C@@H]3[C@@H]2CC(=O)[C@]2(C)[C@@H]4[C@H](C[C@@H]32)O[C@]2(CC[C@@H](C)CO2)[C@H]4C)C1`, the cell viability in the test on DLD1 [1] was found to be 0.907 ± 0.018; in the test on HCT116, 0.934 ± 0.047; with SW480 [2] it was 0.9615 ± 0.0035. The “TCF/Wnt firefly luciferase reporter signal” value in the test on DLD1 [3] was 0.858 ± 0.038; in the test on SW480 [4] it was 0.995 ± 0.16.

On to `CN(C)CCC(c1ccc(Br)cc1)c1ccccn1` (stereo not given), for which the cell viability with DLD1 [1] turned out to be 0.931 ± 0.15; in the test on HCT116, 1.055 ± 0.0071; in the test with SW480 [2] it was 0.922 ± 0.061. The “TCF/Wnt firefly luciferase reporter signal” value with DLD1 [3] stood at 1.11 ± 0.11; with SW480 [4], 1.055 ± 0.0071.

`CN1CCN(CCCN2c3ccccc3Sc3ccc(Cl)cc32)CC1`: the cell viability in the test on DLD1 [1] stood at 1.02 ± 0.13; in the test on HCT116, 0.941 ± 0.098; in the test with SW480 [2], 1.09 ± 0.064. Also, the “TCF/Wnt firefly luciferase reporter signal” value with DLD1 [3] is 1.03 ± 0.054; in the test on SW480 [4], 0.929 ± 0.042.
